{"source": "paper PMC7826789", "about": "(International Journal of Molecular Sciences, 2021)"}
{"compound": "C=CC(=O)Nc1cc(-c2nn(C3CCC(N4CCN(C(C)=O)CC4)CC3)c3ncnc(N)c23)ccc1Oc1ccccc1", "note": "(stereo not drawn) [TX-85-1]", "values": [{"measurement": "Kinases covered", "setting": "ERBB3", "result": "ERBB3"}]}
{"compound": "Fc1cccc(COc2ccc(Nc3ncncc3C#Cc3ccccc3)cc2Cl)c1", "note": "[GW651576X]", "values": [{"measurement": "Kinases covered", "setting": "EGFR", "result": "EGFR"}]}
{"compound": "COc1cc2ncnc(Nc3ccc(F)c(Cl)c3)c2cc1O[C@H]1CC[C@H](N)CC1", "note": "[BIBW3133BS]", "values": [{"measurement": "Kinases covered", "setting": "EGFR", "result": "EGFR"}, {"measurement": "Kinases covered", "setting": "ERBB2", "result": "ERBB2"}]}
{"compound": "COc1cc2ncnc(Nc3cccc(Cl)c3F)c2cc1O[C@H]1CC[C@H]([C@@H]2NCCNC2=O)CC1", "note": "[BI00133844]", "values": [{"measurement": "Kinases covered", "setting": "EGFR", "result": "EGFR"}, {"measurement": "Kinases covered", "setting": "EPHA6", "result": "EPHA6"}, {"measurement": "Kinases covered", "setting": "EPHB4", "result": "EPHB4"}, {"measurement": "Kinases covered", "setting": "ERBB2", "result": "ERBB2"}, {"measurement": "Kinases covered", "setting": "ERBB4", "result": "ERBB4"}]}
{"compound": "COc1cc2ncnc(Nc3ccc4c(cnn4Cc4ccccc4)c3)c2cc1OC.Cl", "note": "[GW282449A]", "values": [{"measurement": "Kinases covered", "setting": "ERBB4", "result": "ERBB4"}]}
{"compound": "Cl.c1ccc(Cc2nc3ccc(Nc4ncnc5ccccc45)cc3[nH]2)cc1", "note": "[GR269666A]", "values": [{"measurement": "Kinases covered", "setting": "ERBB4", "result": "ERBB4"}]}
{"compound": "COC(=O)C(NC(=O)NC1CCN(c2ccnc(Nc3ccc(F)cc3)n2)C1)c1ccccc1", "note": "(stereo not drawn) [GSK1379712]", "values": [{"measurement": "Kinases covered", "setting": "EPHB6", "result": "EPHB6"}]}
{"compound": "Cc1cc(NC(=O)c2cccc(NC(=O)/C=C/CN(C)C)c2)ccc1Nc1nccc(-c2cccnc2)n1", "note": "[JNK-IN-7]", "values": [{"measurement": "Kinases covered", "setting": "ERK3", "result": "ERK3"}]}
{"compound": "Cl.O=S1CCN(Cc2ccc(-c3ccc4ncnc(Nc5ccc(OCc6ccccc6)c(F)c5)c4c3)o2)CC1", "note": "[GW576924A]", "values": [{"measurement": "Kinases covered", "setting": "EGFR", "result": "EGFR"}, {"measurement": "Kinases covered", "setting": "ERBB2", "result": "ERBB2"}]}
{"compound": "Cl.O=C(O[C@H]1CN[C@H](C#Cc2cc3ncnc(Nc4ccc5c(cnn5Cc5ccccc5)c4)c3s2)C1)N1CCOCC1", "note": "[GSK200398A]", "values": [{"measurement": "Kinases covered", "setting": "EGFR", "result": "EGFR"}, {"measurement": "Kinases covered", "setting": "ERBB2", "result": "ERBB2"}, {"measurement": "Kinases covered", "setting": "ERBB4", "result": "ERBB4"}]}
{"compound": "O=C(Nc1cccc(-c2nn3ncccc3c2-c2ccnc(Nc3cccnc3)n2)c1)c1c(F)cccc1F", "note": "[GSK312879]", "values": [{"measurement": "Kinases covered", "setting": "EGFR", "result": "EGFR"}, {"measurement": "Kinases covered", "setting": "ERBB2", "result": "ERBB2"}, {"measurement": "Kinases covered", "setting": "ERBB4", "result": "ERBB4"}]}
{"compound": "Cn1ccc(-c2cccc(Nc3ccnc4cc(-c5nccs5)ccc34)c2)n1", "note": "[GW525701]", "values": [{"measurement": "Kinases covered", "setting": "EPHB6", "result": "EPHB6"}]}
{"compound": "COC(=O)Nc1nc2ccc(Oc3ccc(NC(=O)Nc4cc(C(F)(F)F)ccc4F)cc3)cc2s1.Cl", "note": "[GW693917A]", "values": [{"measurement": "Kinases covered", "setting": "EPHA2", "result": "EPHA2"}]}
{"compound": "CN(C)c1cc2c(Nc3ccc4c(cnn4Cc4ccccc4)c3)ncnc2cn1", "note": "[GW282974X]", "values": [{"measurement": "Kinases covered", "setting": "ERBB2", "result": "ERBB2"}, {"measurement": "Kinases covered", "setting": "ERBB4", "result": "ERBB4"}]}
{"compound": "Cn1cc(-c2ccc3c(c2)CCN3C(=O)Cc2cccc(C(F)(F)F)c2)c2c(N)ncnc21", "note": "[GSK2606414]", "values": [{"measurement": "Kinases covered", "setting": "EIF2AK3", "result": "EIF2AK3"}]}
{"compound": "COc1cc2ncnc(Nc3cccc(Cl)c3F)c2cc1O[C@H]1CC[C@@]2(CC1)NCCNC2=O", "note": "[BI00113608]", "values": [{"measurement": "Kinases covered", "setting": "EGFR", "result": "EGFR"}, {"measurement": "Kinases covered", "setting": "EPHA6", "result": "EPHA6"}, {"measurement": "Kinases covered", "setting": "EPHB4", "result": "EPHB4"}, {"measurement": "Kinases covered", "setting": "ERBB2", "result": "ERBB2"}]}
{"compound": "Cc1cccc(CC(=O)N2CCc3c2ccc(-c2cn(C)c4ncnc(N)c24)c3F)n1", "note": "[GSK2656157]", "values": [{"measurement": "Kinases covered", "setting": "EIF2AK3", "result": "EIF2AK3"}]}
{"compound": "C#Cc1cccc(Nc2ncnc3cc(OC)c(OC4CCN(C)CC4)cc23)c1", "note": "[BI00007366]", "values": [{"measurement": "Kinases covered", "setting": "EGFR", "result": "EGFR"}, {"measurement": "Kinases covered", "setting": "ERBB2", "result": "ERBB2"}]}
